Source: the supplement of paper PMC9694430

Assays:
Test in all cases: thermal shift delta Tm vs DMSO control; higher = stronger stabilization (binding)
Details in all cases: 12.5 µM; protein concentration 2 µM
LOC_OS01G01410-cb001 = system: LOC_OS01G01410-cb001
How it was run: (§1)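 Compounds dissolved in DMSO were added to purified rice kinase domain constructs, which had been expressed in E. coli, for differential scanning fluorimetry. Each well held 19.5 μl of 2 μM kinase in 100 mM potassium phosphate pH 7.5, 150 mM NaCl, 10% glycerol and 5 × SYPRO Orange. Fluorescence was followed from 25°C to 95°C at a rate of 0.05°C/s. Shifts in Boltzmann-fitted melting temperature are triplicate means relative to DMSO-only protein.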

LOC_OS01G02750-cb003 = system: LOC_OS01G02750-cb003
How it was run: as §1

LOC_OS01G10900-cb004 = system: LOC_OS01G10900-cb004
How it was run: as §1

LOC_OS01G13800-cb001 = system: LOC_OS01G13800-cb001
How it was run: as §1

LOC_OS01G14860-cb001 = system: LOC_OS01G14860-cb001
How it was run: as §1

LOC_OS01G21960-cb002 = system: LOC_OS01G21960-cb002
How it was run: as §1

LOC_OS01G39600-cb002 = system: LOC_OS01G39600-cb002
How it was run: as §1

LOC_OS01G48390-cb002 = system: LOC_OS01G48390-cb002
How it was run: as §1

LOC_OS01G51400-cb002 = system: LOC_OS01G51400-cb002
How it was run: as §1

LOC_OS01G52050-cb004 = system: T1, LOC_OS01G52050-cb004
T1 sequence (whole entry): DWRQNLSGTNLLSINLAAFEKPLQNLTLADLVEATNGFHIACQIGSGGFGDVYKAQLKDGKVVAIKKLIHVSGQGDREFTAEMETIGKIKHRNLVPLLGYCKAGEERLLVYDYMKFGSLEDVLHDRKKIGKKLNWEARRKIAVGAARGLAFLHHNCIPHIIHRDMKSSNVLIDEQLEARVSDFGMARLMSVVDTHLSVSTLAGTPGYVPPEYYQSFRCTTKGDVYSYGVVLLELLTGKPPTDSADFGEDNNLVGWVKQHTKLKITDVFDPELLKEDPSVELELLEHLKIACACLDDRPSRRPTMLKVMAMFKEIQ
How it was run: as §1

LOC_OS01G57100-cb003 = system: LOC_OS01G57100-cb003
How it was run: as §1

LOC_OS01G60330-cb001 = system: LOC_OS01G60330-cb001
How it was run: as §1

LOC_OS01G60700-cb002 = system: LOC_OS01G60700-cb002
How it was run: as §1

LOC_OS01G63280-cb003 = system: LOC_OS01G63280-cb003
How it was run: as §1

LOC_OS01G67340-cb003 = system: LOC_OS01G67340-cb003
How it was run: as §1

LOC_OS01G70970-cb002 = system: LOC_OS01G70970-cb002
How it was run: as §1

LOC_OS02G07810-cb001 = system: LOC_OS02G07810-cb001
How it was run: as §1

LOC_OS02G08530-cb003 = system: LOC_OS02G08530-cb003
How it was run: as §1

LOC_OS02G14120-cb001 = system: LOC_OS02G14120-cb001
How it was run: as §1

LOC_OS02G17970-cb001 = system: LOC_OS02G17970-cb001
How it was run: as §1

Row | Structure (SMILES) | thermal shift delta Tm (LOC_OS01G01410-cb001) [°C] | thermal shift delta Tm (LOC_OS01G02750-cb003) [°C] | thermal shift delta Tm (LOC_OS01G10900-cb004) [°C] | thermal shift delta Tm (LOC_OS01G13800-cb001) [°C] | thermal shift delta Tm (LOC_OS01G14860-cb001) [°C] | thermal shift delta Tm (LOC_OS01G21960-cb002) [°C] | thermal shift delta Tm (LOC_OS01G39600-cb002) [°C] | thermal shift delta Tm (LOC_OS01G48390-cb002) [°C] | thermal shift delta Tm (LOC_OS01G51400-cb002) [°C] | thermal shift delta Tm (LOC_OS01G52050-cb004) [°C] | thermal shift delta Tm (LOC_OS01G57100-cb003) [°C] | thermal shift delta Tm (LOC_OS01G60330-cb001) [°C] | thermal shift delta Tm (LOC_OS01G60700-cb002) [°C] | thermal shift delta Tm (LOC_OS01G63280-cb003) [°C] | thermal shift delta Tm (LOC_OS01G67340-cb003) [°C] | thermal shift delta Tm (LOC_OS01G70970-cb002) [°C] | thermal shift delta Tm (LOC_OS02G07810-cb001) [°C] | thermal shift delta Tm (LOC_OS02G08530-cb003) [°C] | thermal shift delta Tm (LOC_OS02G14120-cb001) [°C] | thermal shift delta Tm (LOC_OS02G17970-cb001) [°C]
1 | O=S(=O)(NCCNC/C=C/c1ccc(Br)cc1)c1cccc2cnccc12 | 0.28 | 0.92 | 3.17 | 0.66 | 0.58 | 1.16 | 0.27 | 1.8 | 0.23 | 0.48 | 1.34 | 0.45 | 0.98 | 0.58 | -0.25 | 0.05 | 1.39 | 0.72 | 0.95 | 0.98
2 | CC(C)(C)c1cnc(CSc2cnc(NC(=O)C3CCNCC3)s2)o1 | 1.11 | 10.9 | 3.68 | 0.5 | 5.74 | 0.34 | 0.92 | 6.3 | 0.67 | 0.49 | 0.61 | 1.41 | 1.28 | 0.71 | -0.45 | 0.26 | 0.43 | 0.72 | 0.42 | -0.01
3 | CC[C@@](C)(Nc1ccnc(-c2c[nH]c3ncccc23)n1)C(=O)NCC(F)(F)F [Decernotinib (VX-509)] | 0.58 | 1.32 | -0.38 | 0.4 | 0.78 | 3.1 | -0.05 | 1.08 | 0.22 | 0.18 | 2.18 | 0.73 | 0.67 | 0.95 | 0.62 | 0.36 | 0.36 | 0.65 | 5.49 | 0.86
4 | COc1cc(Nc2ncc(F)c(Nc3ccc4c(n3)NC(=O)C(C)(C)O4)n2)cc(OC)c1OC | 0.76 | 0.35 | 0.54 | -0.84 | 5.04 | 3.95 | 4.95 | 0.28 | 0.41 | 7.74 | 4.83 | 4.41 | 0.57 | 0.28 | 0.45 | 2.5 | 0.41 | 4 | 12.4 | 0.45
5 | COc1cc(-c2cc(-c3ccc(N4CCNCC4)cc3)cnc2C)cc(OC)c1OC | 1.74 | 0.65 | 1.13 | -0.6 | -0.12 | 0.67 | -1.03 | 0.11 | -0.26 | 0.04 | -0.02 | 1.13 | 0.16 | -0.05 | 0.51 | 0.29 | 0.05 | 0.49 | 1.25 | 0.44
6 | Cc1c[nH]c2nc(Nc3ccc(N4CCN(C)CC4)c(F)c3)nc(-c3cccc(CC#N)c3)c12 | 6.3 | 6.99 | 3.64 | 0.12 | 5.41 | 4.45 | 9.35 | 5.5 | 1.14 | 13.5 | 5.04 | 11.8 | 1.98 | 3.25 | 11.9 | 8.75 | 1.04 | 6.49 | 15.2 | 1.24
7 | CCOc1cc2ncc(C#N)c(Nc3ccc(OCc4ccccn4)c(Cl)c3)c2cc1NC(=O)/C=C/CN(C)C [Neratinib (HKI-272)] | 1.9 | 1.42 | 1 | 0.47 | 6.67 | 0.71 | 5.12 | 0.77 | 0.27 | 2.11 | 1.51 | 0.66 | 1.67 | 1.02 | 1.41 | 0.3 | 0.52 | 1 | 1.97 | 1.71
8 | O=c1cc(-c2ccccc2)oc2c(O)c(O)ccc12 [7,8-Dihydroxyflavone] | 2.01 | 2.3 | 0.12 | 2.97 | 3.88 | 3.56 | 0.49 | 1.55 | 0.69 | 1.44 | 5.23 | -0.01 | 3.2 | 1.34 | 0.96 | -0.06 | 2.73 | 1.59 | 0.71 | 3.29
9 | Cc1c[nH]c(/C=C2\C(=O)Nc3ccccc32)c1CCC(=O)O | 1.48 | 0.9 | 0.02 | 0 | 1.61 | 0.56 | 4.55 | 1.99 | 0.25 | 1.77 | 0.49 | 11.5 | 0.67 | 0.07 | 3.1 | 5.88 | -0.06 | 3.9 | 1.56 | 0.22
10 | CC(C)(C)c1nc(-c2cccc(NS(=O)(=O)c3c(F)cccc3F)c2F)c(-c2ccnc(N)n2)s1 | 1.54 | 0.76 | 0.26 | 0.08 | 8.58 | 1.84 | -9.31 | 0.37 | 0.33 | 1.56 | 2.01 | 7.29 | 1.89 | 19.8 | 1.21 | 3.43 | 1.44 | 1.92 | 3.94 | 1.55
